Experimental findings from PubChem BioAssay AID504652 (National Center for Advancing Translational Sciences (NCATS), 2011) are described below.

In all, about 360,000 compounds went through this assay and about 11,000 (3.1%) were called active. Rule as the data show it: active = activity change below about -30%; inactive = the rest. For the sample, actives were picked, then their nearest neighbours and some compounds at random.
% is scaled to controls: 0 for no effect and ±100 for the full control effect.

Chain of D(1A) dopamine receptor (Homo sapiens) (P21728 whole entry, looked up): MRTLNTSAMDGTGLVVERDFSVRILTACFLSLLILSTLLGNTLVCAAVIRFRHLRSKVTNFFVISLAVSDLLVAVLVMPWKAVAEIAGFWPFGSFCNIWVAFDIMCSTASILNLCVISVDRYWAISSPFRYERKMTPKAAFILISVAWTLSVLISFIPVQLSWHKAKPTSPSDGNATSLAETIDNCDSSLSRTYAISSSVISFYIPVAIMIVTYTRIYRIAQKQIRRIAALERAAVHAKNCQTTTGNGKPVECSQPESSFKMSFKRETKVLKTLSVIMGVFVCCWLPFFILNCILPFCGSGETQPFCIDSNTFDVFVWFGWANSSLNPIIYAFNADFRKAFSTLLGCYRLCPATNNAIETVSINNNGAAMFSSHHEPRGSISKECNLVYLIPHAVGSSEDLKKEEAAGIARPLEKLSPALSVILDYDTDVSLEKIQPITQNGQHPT

The assay concerns the target D(1A) dopamine receptor (Homo sapiens) (UniProt P21728). The assay can be described thus: Antagonist of Human D 1 Dopamine Receptor: qHTS. Particulars: HEK293 TREx D1 cells, calcium flux, dopamine EC80; at 10 µM; active compounds read low. An outline of the steps:
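HEK293 T-REx cells expressing inducible, force-coupled D1 receptor; no-wash Ca dye, 30–90 min RT. Cmpd → 180 s read at 1 Hz → EC80 DA → 180 s read.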
In general terms: Quantitative high-throughput screening tests each substance at several concentrations.
Turning to `CC1Cc2ccccc2N1C(=O)CSc1nnc(-c2ccc(S(=O)(=O)N3CCCC3)cc2)n1C` (stereo not given), the activity change, negative = inhibition was -5.59% (inactive). The figure for `Cc1ccc(CCNC(=O)C2CCN(c3nnc(-n4cccc4CNc4ccc(C)cc4)s3)CC2)cc1` is -30% (active); for `Cc1ccc(CCNC(=O)c2ccc(CNS(=O)(=O)c3ccc(C)cc3)cc2)cc1` it is -6.27% (inactive). The value for `COc1ccc(N2CCN(C(=O)C3CCCN(C(=O)c4cc5sccc5n4C)C3)CC2)cc1` (stereo not given) was -16.9% (inactive); that for `Cc1cc(C)c2nc(NC(=O)C3CCCO3)sc2c1` (stereo not given) was -5.2% (inactive); that for `CCOc1ccc(OCc2ccc(C(=O)Nc3cccc(C)n3)o2)cc1` was 1.17% (inactive). The value for `O=C(Cn1ncc2c3ccccc3n(Cc3ccccc3)c2c1=O)NC1CCCCCC1` was -8.69% (inactive); that for `O=[S+]([O-])(c1ccc(OC(F)(F)F)cc1)N1CCN([S+](=O)([O-])c2ccc3c(c2)OCCO3)CC1` was -7.55% (inactive). For `Cc1ccc2oc3c(c(=O)c2c1)C(c1ccc(O)cc1)N(Cc1ccc2c(c1)OCO2)C3=O` (stereo not given), the activity change, negative = inhibition was 0.447% (inactive). The value for `CCOc1ccccc1NC(=O)CCN1CCN(S(=O)(=O)c2ccc(OC)cc2)CC1` was -3.32% (inactive); that for `Cc1ccc(CNC(=O)c2cc(-c3ccccc3C)n(CC3CC(c4cccc([N+](=O)[O-])c4)=NO3)n2)cc1` (stereo not given) was -15.8% (inactive); that for `CCOC(=O)c1cc(NC(=O)c2ccc(Cl)cc2)c(=O)oc1-c1ccccc1` was -34.6% (active). The figure for `CCC1(C)CC(=O)c2c(ccc3oc(C(=O)Nc4ccc(C(C)=O)cc4)c(C)c23)O1` (stereo not given) is -2.38% (inactive); for `NC(=O)C[C@@H]1NC(=O)CNC(=O)c2cc([N+](=O)[O-])cc(I)c2NCCC(C(N)=O)NC1=O` (stereo not given in full) it is -30.2% (active); for `CCOC(=O)c1ccc(N2C(=O)c3n[nH]c(-c4ccco4)c3C2c2ccc(O)cc2)cc1` (stereo not given) it is 13% (inactive). The figure for `O=S(=O)(NCCCN1CCOCC1)c1ccc(F)c(Cl)c1` is -34.6% (active); for `CC(C)C(NC(=O)c1cccc(S(=O)(=O)N2CCOCC2)c1)C(=O)NCCc1ccccn1` (stereo not given) it is 10.6% (inactive); for `COc1ccc(CN(C)C(=O)CC(c2ccccc2)c2ccccc2)cc1` it is -31.6% (active).

On to `COc1cc(OC)cc(-c2nc3nc(C)c(CCC(=O)Nc4ccccc4)c(C)n3n2)c1`, for which the activity change, negative = inhibition is 2.44% (inactive). As to `COc1cc(OC)cc(-c2nc3nc(C)c(CCC(=O)Nc4ccc(C)cc4)c(C)n3n2)c1`, the activity change, negative = inhibition is -10.7% (inactive). The value for `Cc1ccccc1NC(=O)Cn1c(=O)n(Cc2ccco2)c(=O)c2ccc(C(=O)NC3CCCC3)cc21` was -18.2% (inactive); that for `COc1cccc(-n2ccn(CC(=O)NCc3ccc(C)cc3)c(=O)c2=O)c1` was -17.3% (inactive); that for `COC(=O)c1cc(Oc2ccc(S(=O)(=O)N3CCOCC3)cc2[N+](=O)[O-])cc(C(=O)OC)c1` was -38.9% (active). The figure for `O=C(CNC1CCCCC1)NCC1(c2ccccc2)CCCC1` is 4.83% (inactive); for `COc1ccc(C2/C(=C(/O)c3ccccc3)C(=O)C(=O)N2c2ncccn2)cc1OC` (stereo not given) it is 2.93% (inactive).

With `O=C(CSc1nc(-c2cccc(F)c2)[nH]c1-c1ccccc1)Nc1ccc2c(c1)OCO2`, the activity change, negative = inhibition was -4.86% (inactive). On to `COCCCNC(=O)/C(C#N)=C/c1c(N2CCCCCC2)nc2ccccn2c1=O`, for which the activity change, negative = inhibition was 13.8% (inactive).

Regarding `Cc1ccc(NC(=O)c2cccc(S(=O)(=O)N3CCCc4ccccc43)c2)nc1`, the activity change, negative = inhibition was 3.95% (inactive). Turning to `Cc1ccc2nsnc2c1NC(=O)c1ccccc1[N+](=O)[O-]`, the activity change, negative = inhibition was 7.5% (inactive). With `COc1ccccc1NC(=O)c1cc(S(=O)(=O)NCCc2ccccc2)ccc1F`, the activity change, negative = inhibition was -14.3% (inactive). The value for `COc1ccc(Cl)cc1C(=O)OCC(=O)NCc1cccs1` was -19.7% (inactive). Regarding `CN(Cc1ccccc1)C(=O)c1cn(C)c2ccc(S(=O)(=O)N(C)C3CCCCC3)cc2c1=O`, the activity change, negative = inhibition is -6.93% (inactive). The figure for `CC(NC(=S)Nc1ccc(OC(F)F)cc1)c1ccc(F)cc1` (stereo not given) is -35.4% (active). The value for `COc1ccccc1-c1cc(C(F)(F)F)nc(S(=O)(=O)CCCC(=O)Nc2ccc(F)cc2F)n1` was -9.9% (inactive); that for `CCCCCCn1nnc2sc(-c3ccccc3)cc2c1=O` was 0.186% (inactive).

In the case of `O=C(NCCc1c[nH]c2ccc(Cl)cc12)c1ccc([N+](=O)[O-])cc1`, the activity change, negative = inhibition is -40.2% (active). The value for `Cc1cc(F)ccc1NS(=O)(=O)c1ccc(-n2cccn2)cc1` was -14% (inactive). The value for `COc1cc(NC(=O)c2ccccc2NS(=O)(=O)c2ccc(Cl)s2)cc(OC)c1` was -11.8% (inactive); that for `O=C(C1=C(O)C(=O)N(Cc2ccccc2)C1c1ccco1)c1ccco1` (stereo not given) was -36.2% (active); that for `CCCn1c(NCc2ccc(N(CC)CC)cc2)nc2ccccc21` was 7.83% (inactive). The figure for `Cn1cc(S(=O)(=O)N2CCCCCC2)cc1C(=O)N1CCN(c2ccc(F)cc2)CC1` is 5.3% (inactive); for `COc1ccc(-c2nc(CN3CCC(C(=O)NCCN(CC(C)C)CC(C)C)CC3)c(C)o2)cc1OC` it is -3.04% (inactive); for `CCOc1ccc(N2CC(c3nc4ccccc4n3CCOc3ccc(OC)cc3)CC2=O)cc1` (stereo not given) it is -7.94% (inactive). In the case of `COc1ccc(N(C)S(=O)(=O)c2ccc3c(c2)CC(C)N3C(=O)C2CC2)c(OC)c1` (stereo not given), the activity change, negative = inhibition was -41.8% (active). The value for `CC(C)(C)N(Cc1ccccc1)C(=O)c1ccncc1` was 1.43% (inactive); that for `Cc1nn2c(=O)cc(COC(=O)c3ccccc3NC(=O)COc3ccccc3C)nc2s1` was -3.25% (inactive). The figure for `Cc1ccc(Nc2ccc3cc(S(=O)(=O)N4CCCCC4)ccc3n2)cc1F` is -15.5% (inactive); for `COc1ccc(N(CC(=O)NC2CCCCCCC2)S(=O)(=O)c2c(C)nn(C)c2C)cc1` it is -2.1% (inactive); for `COc1ccc(NC(=O)CSc2nc3ccccc3[nH]2)cc1` it is 7.52% (inactive). The value for `COc1ccccc1NC(=O)Nc1nc(CC(=O)Nc2ccccc2F)cs1` was 2.24% (inactive).

Regarding `Cc1ccc(NC(=O)C(C)OC(=O)Cc2c[nH]c3ccccc23)cc1S(=O)(=O)N1CCOCC1` (stereo not given), the activity change, negative = inhibition was -47.8% (active). Consider `Cc1cc(Cl)ccc1OCCCC(=O)NCc1ccccn1`, for which the activity change, negative = inhibition was -2.23% (inactive).

With `Cc1ccc(C)c(N2CCN(C(=O)Cn3nc(C)c4sc5ccccc5c4c3=O)CC2)c1`, the activity change, negative = inhibition was 5.73% (inactive). The value for `COc1ccccc1C1C(C(=O)N2CCCCC2)=C(C)Nc2nc3ccccc3n21` (stereo not given) was 3.49% (inactive); that for `O=S(=O)(Nc1ccccc1Br)c1cccs1` was 11.5% (inactive); that for `COc1ccc(N2CCN(CCCNC(=O)C3CCN(S(=O)(=O)N4CCOCC4)CC3)CC2)cc1` was 5.25% (inactive). The figure for `CCSc1nsc(NC(=O)Nc2cccc(C(C)=O)c2)n1` is -35% (active); for `CCN(CC)c1ccc(NC(=O)CN2C(=O)c3cccnc3Oc3ccc(Cl)cc32)c(C)c1` it is -6.59% (inactive). The figure for `COc1ccccc1N1CCN(CCCNC(=O)c2cnn(-c3ccccc3Cl)c2C2CCN(C(=O)OC(C)(C)C)CC2)CC1` is -8.92% (inactive).

As for `CCCn1c2ccccc2c2cnn(CC(=O)N3CCCC(C(=O)OCC)C3)c(=O)c21` (stereo not given), the activity change, negative = inhibition was 13.4% (inactive).
